Reference: PubChem BioAssay (Tox21)
Results filed as inconclusive are left out. A number with no mark means an inactive call. The call rests on the fitted dose curve; in most records, active means well fitted inhibition curve with a large enough effect in the repeat runs; inconclusive means weak or mixed curves; inactive means no such curve, though single readings can be large or run the other way. Starred links: 1 amine or outer side, 2 acyl side, 3 side chain; linkers in the order of their positions; H or OH if unused. Positions of bridges follow the written chain, without caps; N, C: chain ends. Non-standard residues stand in square brackets, D forms with d. Residues, ends and D or L forms follow the SMILES beside them. *: point of attachment. X5 = NC1=N[C@@H]([C@H](N[*:1])C(=O)[*:2])C[C@H](O)N1; ΔAla(Z-3-ureido) = NC(=O)N/C=C(\N)C(=O)O; β3hOrn = NCCC[C@H](N)CC(=O)*; Dap = NC[C@H](N)C(=O)O

The compounds below were run against Aromatase (Homo sapiens) (UniProt P11511) (assay: qHTS assay to identify aromatase inhibitors (AID 743083; further: nearly all actives have a fitted effect of over 55% in size)). Details: MCF-7 aro ERE, testosterone-driven ERE luciferase, 24 h; series mostly up to 70.3 µM; activity, negative = inhibition: at the top concentration.
Chain of Aromatase (Homo sapiens) (P11511 whole entry, looked up): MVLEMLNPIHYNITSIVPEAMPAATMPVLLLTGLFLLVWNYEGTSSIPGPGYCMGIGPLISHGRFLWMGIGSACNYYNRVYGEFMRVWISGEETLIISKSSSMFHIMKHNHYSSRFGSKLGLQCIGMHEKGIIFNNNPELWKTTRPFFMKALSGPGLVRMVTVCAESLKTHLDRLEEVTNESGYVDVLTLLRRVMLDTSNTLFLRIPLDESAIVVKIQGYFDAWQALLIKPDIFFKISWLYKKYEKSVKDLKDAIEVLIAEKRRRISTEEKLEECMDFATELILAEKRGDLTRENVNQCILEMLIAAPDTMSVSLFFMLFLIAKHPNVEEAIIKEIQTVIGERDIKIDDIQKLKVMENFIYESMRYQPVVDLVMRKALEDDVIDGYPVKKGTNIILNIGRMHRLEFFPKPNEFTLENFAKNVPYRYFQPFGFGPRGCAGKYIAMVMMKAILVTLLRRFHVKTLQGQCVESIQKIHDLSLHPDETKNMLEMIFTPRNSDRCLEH
On the % scale 0 is the no-effect control and ±100 the full control effect.

SMILES	activity, negative = inhibition
C=C1c2c(Cl)ccc(O)c2C(O)=C2C(=O)[C@]3(O)C(O)=C(C(N)=O)C(=O)[C@@H](N(C)C)[C@@H]3[C@@H](O)[C@H]12	-12.5% [at 32.5 µM]
O=P(O)(O)C(O)(Cc1cnc2ccccn12)P(=O)(O)O	7.31%
CCCCCCCCCCCCCCCCCC(=O)OCCO	-1.06%
COc1cc(S(C)=O)ccc1-c1nc2ncccc2[nH]1 (stereo unspecified)	18.7%
c1ccc2c(CCC3CCNCC3)c[nH]c2c1	-17%
CN[C@@H]1[C@@H](O)[C@@H](O[C@@H]2[C@@H](O)[C@H](OC3OC(CN)=CCC3N)[C@@H](N)C[C@H]2N)OC[C@]1(C)O (stereo partly specified)	12.7% [at 32.5 µM]
Cc1cc(Nc2ccccc2C(=O)O)ccc1Cl	5.87%
NCCCC[C@H](NC(=O)[C@@H]1CCCN1C(=O)[C@@H]1CSSC[C@H](N)C(=O)N[C@@H](Cc2ccccc2)C(=O)N[C@@H](Cc2ccccc2)C(=O)N[C@@H](CCC(N)=O)C(=O)N[C@@H](CC(N)=O)C(=O)N1)C(=O)NCC(N)=O	-1.19%
O=C(O)c1ccc(OCCn2ccnc2)cc1	-4.25%
CNC[C@@H]1CC[C@@H](N)[C@@H](O[C@H]2[C@H](O)[C@@H](O[C@H]3OC[C@](C)(O)[C@H](NC)[C@H]3O)[C@H](N)C[C@@H]2N)O1	3.92%
CN(CCO)CC(O)Cn1cnc2c1c(=O)n(C)c(=O)n2C (stereo unspecified) (tested in a mixture with another compound)	-1.72%
Nc1ccn(C[C@@H](CO)OCP(=O)(O)O)c(=O)n1	7.2%
CN=C(NC)NCc1ccccc1	6.57%
C[N+](C)(CCCCCC[N+](C)(C)C1c2ccccc2-c2ccccc21)C1c2ccccc2-c2ccccc21	-3.11%
Nc1ncnc(Nc2ccc(Cl)cc2)n1	44.6%
O=P(O)(O)OC(Cn1cncn1)(Cn1cncn1)c1ccc(F)cc1F	13.3%
C[C@]12C=CC(=O)C=C1CC[C@@H]1[C@@H]2[C@@H](O)C[C@@]2(C)[C@H]1CC[C@]2(O)C(=O)COC(=O)CCC(=O)O	99.1%
CCCC(=O)N1CCCN(c2nc(N)c3cc(OC)c(OC)cc3n2)CC1	-1.64%

SMILES	activity, negative = inhibition
OCC(O)COc1ccc(Cl)cc1 (stereo unspecified)	5.21%
C[C@]12CCC(=O)C=C1CC[C@@H]1[C@@H]2[C@@H](O)C[C@@]2(C)[C@H]1CC[C@]2(O)C(=O)COP(=O)(O)O	74.8%
CC(=O)OC[C@H]1O[C@@H](O[C@H]2[C@H](O)[C@@H](OC(=O)c3ccccc3C(=O)O)[C@H](O)O[C@@H]2COC(C)=O)[C@H](O)[C@@H](OC(=O)c2ccccc2C(=O)O)[C@@H]1O	-1.07%
CCC(C)C(C(=O)OCC[N+](C)(CC)CC)c1ccccc1 (stereo unspecified)	-14.1%
CCOC(=O)[C@H](CCc1ccccc1)N[C@H]1CCCN2CCC[C@@H](C(=O)O)N2C1=O	-4.54%
C#CCC(Cc1cnc2nc(N)nc(N)c2n1)c1ccc(C(=O)N[C@@H](CCC(=O)O)C(=O)O)cc1 (stereo partly specified)	-17.2%
CCN(CC)c1ccc(N=Nc2ccc(S(=O)(=O)N(C)C)cc2)c(S(=O)(=O)NCC[n+]2ccccc2)c1	14.4%
NCCC[C@H](N)CC(=O)N[C@H]1CNC(=O)[C@H]([C@H]2C[C@H](O)NC(N)=N2)NC(=O)/C(=C/NC(N)=O)NC(=O)[C@H](CO)NC(=O)[C@H](CO)NC1=O (β3hOrn-[Dap]SS[ΔAla(Z-3-ureido)][X5]; lactam 1-C)	-5.88%
O=C[C@H](O)[C@@H](O)[C@H](O[C@H]1O[C@H](CO)[C@@H](O[C@H]2O[C@H](CO)[C@@H](O)[C@H](O)[C@H]2O)[C@H](O)[C@H]1O)[C@H](O)CO	31.3%
CC(=O)N[C@@H](CC(=O)N[C@@H](CCC(=O)O)C(=O)O)C(=O)O	1.15%
CC1(C)S[C@@H]2[C@H](NC(=O)C(C(=O)Oc3ccc4c(c3)CCC4)c3ccccc3)C(=O)N2[C@H]1C(=O)O (stereo partly specified)	-2.28%
CC(=O)OCC(=O)[C@@]1(O)[C@H](C)C[C@H]2[C@@H]3C[C@H](F)C4=CC(=O)C=C[C@]4(C)[C@H]3[C@@H](O)C[C@@]21C	43%
C[C@H]1C[C@H]2[C@@H]3CCC4=CC(=O)C=C[C@]4(C)[C@@]3(F)[C@@H](O)C[C@]2(C)[C@@]1(O)C(=O)CCl	4.54%
Cc1c(O)cc2c(c1C)O[C@](C)(CCC[C@H](C)CCC[C@H](C)CCCC(C)C)CC2	3.61%
CCCCCCCCCCCCCCCC(=O)OC[C@@H](COP(=O)([O-])OCC[N+](C)(C)C)OC(=O)CCCCCCCCCCCCCCC	9.71%
CCCCCCCCCCCCCCCCCCOP(=O)([O-])OC1CC[N+](C)(C)CC1	-19.1% [at 32.5 µM]
C=C1CC2C3CCC4=CC(=O)C=C[C@]4(C)[C@@]3(F)[C@@H](O)C[C@]2(C)[C@@]1(O)C(=O)COC(C)=O (stereo partly specified)	69.8%
CO[C@H]1[C@@H](O)[C@H](N)[C@@H](O[C@H]2O[C@H]([C@H](C)N)CC[C@H]2N)[C@H](O)[C@@H]1N(C)C(=O)CN	10.3%
